The results in this text go back to ChEMBL document CHEMBL4296182, “CO-ADD screening of NIH NCI Diversity Set V”.

For part of these data: Measured potencies and affinities stand elsewhere.

In one assay the test system is Staphylococcus aureus. Put plainly: Antibacterial activity against Staphylococcus aureus MRSA ATCC 43300 (CO-ADD:GP_020); MIC in CAMBH media using NBS plates, by Resazurin F(560/590). The format is functional. The settings on record: Concentration 20 uM, ASSAY_TEST Inhibition of Bacterial Growth, detection method Resazurin, Fluorescence (ex560/em590), MEDIA CAMHB, plate type 384well, CORNING #3640, time 18 hr. A general note: Resazurin is reduced to fluorescent resorufin, in cell work by metabolically active cells.

The subject of a further assay is Acinetobacter baumannii. The experiment in a line: Antibacterial activity against Acinetobacter baumannii ATCC 19606 (CO-ADD:GN_034); MIC in CAMBH media using NBS plates, by Resazurin F(560/590). The format is functional. As to conditions: Concentration 20 uM, ASSAY_TEST Inhibition of Bacterial Growth, detection method Resazurin, Fluorescence (ex560/em590), MEDIA CAMHB, plate type 384well, CORNING #3640, time 18 hr.

The next assay relates to Escherichia coli. The experiment in a line: Antibacterial activity against Escherichia coli ATCC 25922 (CO-ADD:GN_001); MIC in CAMBH media using NBS plates, by Resazurin F(560/590). The format is functional. The settings on record: Concentration 20 uM, ASSAY_TEST Inhibition of Bacterial Growth, detection method Resazurin, Fluorescence (ex560/em590), MEDIA CAMHB, plate type 384well, CORNING #3640, time 18 hr.

A further assay deals with Klebsiella pneumoniae. The settings on record: Concentration 20 uM; ASSAY_TEST Inhibition of Bacterial Growth; detection method Absorption (OD600); MEDIA CAMHB; plate type 384well; NBS; CORNING #3640; time 18 hr.
The next assay deals with Candida albicans. The settings on record: 20 µM.
The next assay deals with Cryptococcus neoformans. As to conditions: Concentration 20 uM; ASSAY_TEST Inhibition of Fungal Growth; detection method Resazurin; Absorption (OD600-OD570); plate type 384well; NBS; CORNING #3640.

A word on the Inhibition: it is the drop in the measured response relative to a control, in per cent. Consider `O=C(c1cccnc1)N1CCN(c2ccccc2Cl)CC1`, for which the Inhibition in the assay with Staphylococcus aureus is 7.8%; in the assay on Acinetobacter baumannii, -13.63%; in the assay with Escherichia coli it was 10.26%; with Klebsiella pneumoniae, 11.81%; with Candida albicans, 2.66%; in the assay with Cryptococcus neoformans, -13.57%.

For `CCn1c2ccccc2c2c3ncc4cccn4c3ccc21`, the Inhibition was -13.6% in the assay on Staphylococcus aureus; -8.64% in the assay on Acinetobacter baumannii; 1.37% with Escherichia coli; 9.08% with Klebsiella pneumoniae; 32.4% in the assay on Candida albicans; -7.68% in the assay with Cryptococcus neoformans.

Turning to `NS(=O)(=O)c1ccc(Cl)cc1[N+](=O)[O-]`, the Inhibition was -0.55% in the assay on Staphylococcus aureus; -3.88% in the assay with Acinetobacter baumannii; 8.03% in the assay with Escherichia coli; 12.78% in the assay on Klebsiella pneumoniae; 3.7% in the assay with Candida albicans; 15.75% with Cryptococcus neoformans.

As for `N#Cc1nnn2c1nc(N)c1c(Cl)cccc12`, the Inhibition with Staphylococcus aureus was 11.84%; in the assay with Acinetobacter baumannii, 9.93%; in the assay with Escherichia coli, 2.46%; in the assay on Klebsiella pneumoniae, 14.13%; in the assay with Candida albicans, 1.33%; in the assay on Cryptococcus neoformans, -4.78%.

`O=C1NC(=O)C(Cc2ccccc2)(c2cccnc2)N1` (stereo not given): the Inhibition amounted to 33.81% with Staphylococcus aureus; 2.65% in the assay with Acinetobacter baumannii; 15.22% in the assay with Escherichia coli; 9.85% in the assay on Klebsiella pneumoniae; 7.24% in the assay with Candida albicans; 16.94% with Cryptococcus neoformans.

Take `Cc1nc2ccccc2nc1N1CCCC1`: the Inhibition in the assay on Staphylococcus aureus is 12.43%; in the assay with Acinetobacter baumannii, -3.73%; in the assay with Escherichia coli it was 4.2%; with Klebsiella pneumoniae, 6.96%; in the assay with Candida albicans, 2.02%; in the assay with Cryptococcus neoformans, -9.29%.

Turning to `O=C(O)/C(=C/c1ccccc1)c1ccccc1`, the Inhibition is 7.86% with Staphylococcus aureus; -10.93% in the assay with Acinetobacter baumannii; 11.66% in the assay with Escherichia coli; 8.35% with Klebsiella pneumoniae; 8.14% with Candida albicans; -16.02% in the assay with Cryptococcus neoformans.

Take `N#CC1=CC2CN(Cc3ccccc3)C1C1C(=O)N(c3ccccc3)C(=O)C21` (stereo not given): the Inhibition in the assay on Staphylococcus aureus was -0.51%; with Acinetobacter baumannii, 3.07%; in the assay on Escherichia coli, -13.61%; in the assay with Klebsiella pneumoniae, 5.72%; in the assay with Candida albicans, 9.06%; with Cryptococcus neoformans, 18.01%.

On to `O=c1cc(-c2ccccc2)[nH]c2cc(-c3ccco3)nn12`, for which the Inhibition is 0.84% with Staphylococcus aureus; -12.67% in the assay with Acinetobacter baumannii; 11.9% with Escherichia coli; 14.24% in the assay on Klebsiella pneumoniae; -0.13% in the assay on Candida albicans; -17.18% in the assay with Cryptococcus neoformans.

Consider `CC(=O)Nc1cc(NC(C)=O)ncn1`, for which the Inhibition in the assay on Staphylococcus aureus is 12.16%; in the assay on Acinetobacter baumannii it was -10.63%; with Escherichia coli, 12.12%; in the assay on Klebsiella pneumoniae, 16.66%; with Candida albicans, 3.12%; in the assay on Cryptococcus neoformans it was -1.27%.

Turning to `O=C(Nc1ccccc1)Oc1cccnc1O`, the Inhibition was 7.3% in the assay on Staphylococcus aureus; 9.45% in the assay with Acinetobacter baumannii; -1.58% in the assay on Escherichia coli; 18.58% in the assay with Klebsiella pneumoniae; 5.22% in the assay on Candida albicans; -7.26% with Cryptococcus neoformans.

Regarding `C#CC1(N2CCCCC2)CCCCC1`, the Inhibition in the assay on Staphylococcus aureus was 17.84%; with Acinetobacter baumannii, -17.5%; in the assay with Escherichia coli, 12.63%; with Klebsiella pneumoniae it was -1.14%; in the assay with Candida albicans it was -1.65%; with Cryptococcus neoformans, -12.88%.

As to `Nc1ccccc1-n1nc2ccc3ccccc3c2n1`, the Inhibition was -2.24% in the assay on Staphylococcus aureus; -24.16% with Acinetobacter baumannii; 7.22% in the assay on Escherichia coli; 6.99% in the assay with Klebsiella pneumoniae; 3.16% in the assay with Candida albicans; -10.55% in the assay on Cryptococcus neoformans.

Consider `O=C1COc2c1ccc(O)c2O`, for which the Inhibition in the assay with Staphylococcus aureus was 0.46%; with Acinetobacter baumannii, -23.14%; in the assay on Escherichia coli, 5.49%; in the assay on Klebsiella pneumoniae, 7.13%; with Candida albicans it was 0.16%; in the assay with Cryptococcus neoformans, -9.43%.

In the case of `CNc1ccc(/N=N/c2cc[n+]([O-])cc2C)cc1C`, the Inhibition with Staphylococcus aureus was -1.07%; in the assay on Acinetobacter baumannii it was -11.34%; in the assay with Escherichia coli it was 7.82%; in the assay on Klebsiella pneumoniae, 8.63%; in the assay with Candida albicans, -0.41%; in the assay with Cryptococcus neoformans, -28.56%.

As for `CCN1CCCCC(=N\O)/C(=N/O)CCCC1`, the Inhibition is -0.99% with Staphylococcus aureus; -8.24% with Acinetobacter baumannii; 1.26% in the assay on Escherichia coli; 23.74% in the assay with Klebsiella pneumoniae; -0.06% in the assay with Candida albicans; -7.99% with Cryptococcus neoformans.

With `NC(=O)C1=C(N)c2ccccc2C1c1ccccc1` (stereo not given), the Inhibition in the assay with Staphylococcus aureus is -22.4%; in the assay with Acinetobacter baumannii it was 2.22%; in the assay on Escherichia coli it was -18.86%; with Klebsiella pneumoniae, 1.18%; with Candida albicans it was 4.94%; in the assay on Cryptococcus neoformans it was 28.25%.

For the compound `CC(C)C(=O)Nc1cccnc1`, the Inhibition was -3.96% in the assay on Staphylococcus aureus; -12.43% in the assay with Acinetobacter baumannii; 9.68% in the assay on Escherichia coli; 6.6% with Klebsiella pneumoniae; 0.24% in the assay on Candida albicans; 8.85% in the assay on Cryptococcus neoformans.

On to `CCSc1nc(C)c(C)c(O)n1`, for which the Inhibition in the assay on Staphylococcus aureus is -7.95%; in the assay with Acinetobacter baumannii, -12.73%; with Escherichia coli, 10.67%; in the assay with Klebsiella pneumoniae, 6.61%; in the assay on Candida albicans it was 2.45%; in the assay on Cryptococcus neoformans it was -10.18%.

With `N=C(NOC(=O)c1ccccc1)C(Cc1ccccc1)C(=O)NOC(=O)c1ccccc1` (stereo not given), the Inhibition is 11.08% in the assay on Staphylococcus aureus; -11.45% in the assay with Acinetobacter baumannii; 18.34% in the assay with Escherichia coli; 10.4% with Klebsiella pneumoniae; 7.02% in the assay with Candida albicans; -11.11% in the assay on Cryptococcus neoformans.

As for `NS(=O)(=O)c1ccc(NC(=S)NC(=O)c2ccco2)cc1`, the Inhibition with Staphylococcus aureus is 17.92%; with Acinetobacter baumannii, 4.84%; in the assay with Escherichia coli, 10.07%; in the assay with Klebsiella pneumoniae it was 4.06%; in the assay with Candida albicans, 1.47%; in the assay with Cryptococcus neoformans, -12.16%.

For `CSC(=N)NS(=O)(=O)c1ccc(NC(C)=O)cc1`, the Inhibition was 1.24% with Staphylococcus aureus; -21.01% with Acinetobacter baumannii; 12.78% in the assay on Escherichia coli; 3.27% with Klebsiella pneumoniae; 0.03% in the assay on Candida albicans; -9.44% in the assay with Cryptococcus neoformans.

As to `Oc1ccc(-c2nc3ccccc3s2)c(O)c1`, the Inhibition in the assay on Staphylococcus aureus was -7.97%; with Acinetobacter baumannii, -9.73%; in the assay on Escherichia coli it was 5.22%; with Klebsiella pneumoniae it was 6.81%; in the assay on Candida albicans it was 13.4%; in the assay with Cryptococcus neoformans, -4.68%.

Turning to `COc1cc(/C=N/N=c2\[nH]c3c(=O)n(C)c(=O)n(C)c3[nH]2)ccc1O`, the Inhibition with Staphylococcus aureus is 15.24%; with Acinetobacter baumannii it was -6.89%; in the assay with Escherichia coli, 14.34%; with Klebsiella pneumoniae it was -8.37%; in the assay with Candida albicans, 48.3%; in the assay with Cryptococcus neoformans, 33.61%.

`c1ccn(CCc2ccncc2)c1`: the Inhibition is 10.09% in the assay on Staphylococcus aureus; -4.91% in the assay on Acinetobacter baumannii; 7.14% in the assay with Escherichia coli; 10.92% with Klebsiella pneumoniae; 2.03% in the assay with Candida albicans; -5.95% in the assay with Cryptococcus neoformans.
